Results filed as inconclusive are left out. Unmarked numbers belong to inactive results. Active and inactive are the calls of the source. The call rests on the fitted dose curve; in most records, active means well fitted cell-killing curve with a large enough effect; inconclusive means small, poorly fitted or top-dose-only effect, or effect the other way; inactive means no such curve, though single readings can be large or run the other way.

In PubChem BioAssay AID1345085 (National Center for Advancing Translational Sciences (NCATS), 2018) one finds Potency and activity change, negative = viability loss data, which are given here for 30 compounds.
On the % scale 0 is the no-effect control and ±100 the full control effect; potency means the concentration at half of the fitted maximal effect.

This assay has as its system SW626. The assay can be described thus: Confirmatory qHTS for gynecologic anti-cancer compounds from libraries of approved drugs and bioactive compounds. Further: nearly all actives have a fitted effect of over 55% in size. The conditions noted are these: gynecologic cancer cell panel viability, ATPlite luminescence, 48 h; series mostly up to 57.6 µM. Put shortly:
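Viability is measured as ATP-dependent luciferase light using ATPlite, read 15 min after reagent addition at room temperature. Compounds, in DMSO, span 57.5 uM down to 0.977 nM over 11 threefold steps for 48 h.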
A general note: Quantitative high-throughput screening tests each substance at several concentrations.
On to `CN(C)c1ccc(-c2nc3ncc(Cl)c(N4CCN(CC(=O)Nc5nccs5)CC4)c3[nH]2)cc1`, for which the Potency entry is “inactive”.
The same measure, in the same setting: the value for `C1CCC(C(CC2CCCCN2)C2CCCCC2)CC1` (stereo not given) was 27.3 µM (active).
The same measure, in the same setting: the value for `CC(C)CC(=O)Nc1n[nH]c2c1CN(C(=O)C1CCN(C)CC1)C2(C)C` was “inactive”.
Still for that read-out and setting: the result for `S=c1nc[nH]c2nc[nH]c12` reads 6.85 µM (active).
`CC[C@H](Nc1ncnc2nc[nH]c12)c1nc2cccc(F)c2c(=O)n1-c1ccccc1`: the activity change, negative = viability loss is -5.07% [at 10.7 µM].
Regarding `COc1cc2ncnc(Nc3ccc(F)c(Cl)c3)c2cc1OCCCN1CCOCC1`, the Potency result was “inactive”.
Same read-out and setting: the value for `Cc1ccc(C(=O)N(CCCN)C(c2nc3cc(Cl)ccc3c(=O)n2Cc2ccccc2)C(C)C)cc1` (stereo not given) was 9.68 µM (active).
With `Cc1nc(N)nc(N)c1-c1ccc(Cl)c(Cl)c1`, the Potency was 3.85 µM (active).
The same measure, in the same setting: the value for `O=C(O)C1(Cc2cccc(Nc3nccs3)n2)CCC(Oc2cccc(Cl)c2F)CC1` (stereo not given) was “inactive”.
As for `CC(=O)O[C@H]1C(=O)[C@@]2(C)[C@H]([C@H](OC(=O)c3ccccc3)[C@]3(O)C[C@H](OC(=O)[C@H](O)[C@@H](NC(=O)c4ccccc4)c4ccccc4)C(C)=C1C3(C)C)[C@]1(OC(C)=O)CO[C@@H]1C[C@@H]2O`, the activity change, negative = viability loss was -9.14% [at 10.7 µM].
Turning to `CN[C@@H](C)C(=O)N[C@H]1CN(C(=O)CC(C)C)CC[C@H]2CC[C@@H](C(=O)NC(c3ccccc3)c3ccccc3)N2C1=O`, the Potency result was “inactive”.
Still for that read-out and setting: the value for `c1nc2nc(Nc3ccc(N4CCOCC4)cc3)nc(NC3CCCCC3)c2[nH]1` was “inactive”; that for `CC(Oc1cc(-n2cnc3ccc(CN4CCN(C)CC4)cc32)sc1C(N)=O)c1ccccc1C(F)(F)F` (stereo not given) was 24.3 µM (active); that for `NC1(c2ccc(-c3nc4ccn5c(=O)[nH]nc5c4cc3-c3ccccc3)cc2)CCC1` was “inactive”.
Same read-out and setting: the result for `Cn1cnc2c(F)c(Nc3ccc(Br)cc3Cl)c(C(=O)NOCCO)cc21` reads 2.73 µM (active).
On to `O=C1NC(=O)C(c2cnc3ccccn23)=C1c1cn2c3c(cccc13)CN(C(=O)N1CCOCC1)CC2`, for which the Potency result is “inactive”.
Same read-out and setting: the result for `CNC1CCC(N(Cc2cccc(-c3ccncc3)c2)C(=O)c2sc3ccccc3c2Cl)CC1` (stereo not given) reads 30.6 µM (active); that for `Cc1cc(SCc2sc(-c3ccc(C(F)(F)F)cc3)nc2C)ccc1OCC(=O)O`, “inactive”.
Same read-out and setting: the result for `Cc1cc(CN2CCN(c3c(Br)cnc4nc(-c5ccc(N6CCN(C)CC6)cc5)[nH]c34)CC2)no1` reads 24.3 µM (active).
Same read-out and setting: the value for `NC(=O)c1cnc(-c2ccc(C3(N)CCC3)cc2)c(-c2ccccc2)c1` was 24.3 µM (active).
As for `CN(c1nccc(=O)[nH]1)C1CCN(c2nc3ccccc3n2Cc2ccc(F)cc2)CC1`, the Potency result is “inactive”.
On the same count and under the same terms, the value for `CCC1C(=O)N(C)c2cnc(Nc3ccc(C(=O)NC4CCN(C)CC4)cc3OC)nc2N1C1CCCC1` (stereo not given) was 2.43 µM (active); that for `COc1ccc2c(c1OC)C(=O)O[C@@H]2[C@H]1c2c(cc3c(c2OC)OCO3)CCN1C` was “inactive”.
Still for that read-out and setting: the result for `CN(C)CCC(CSc1ccccc1)Nc1ccc(S(=O)(=O)NC(=O)c2ccc(N3CCN(Cc4ccccc4-c4ccc(Cl)cc4)CC3)cc2)cc1[N+](=O)[O-]` (stereo not given) reads 7.69 µM (active).
Consider `CN1C(=O)C(Cc2c[nH]c3ccccc23)NC1=S` (stereo not given), for which the Potency result is “inactive”.
As to `Cc1cc(Nc2cc(N3CCN(C)CC3)nc(/C=C/c3ccccc3)n2)n[nH]1`, the Potency is 21.7 µM (active).
On the same count and under the same terms, the value for `Cc1cnc(Nc2ccc(CN3CCOCC3)cc2)nc1Nc1cccc(S(=O)(=O)NC(C)(C)C)c1` was 15.3 µM (active).
On the same count and under the same terms, the value for `O=C(/C=C/c1cccc(S(=O)(=O)Nc2ccccc2)c1)NO` was 1.33 µM (active); that for `CN1CCN(c2ccc(OC(F)(F)F)c(Nc3ncc4c(n3)-c3c(c(C(N)=O)nn3CCO)CC4)c2)CC1` was “inactive”; that for `Cc1csc(NC(=O)c2sc3nc4c(c(C(F)(F)F)c3c2N)CCC4)n1` was 1.72 µM (active).
